From PubChem BioAssay
Most compounds without a hit are left out; they make up all but 1.1% or so of the library.
PfHsp40 rescue: restores yeast growth despite PfHsp40 toxicity; growth rescue, % at 12.5 µM; AID 504582; 340,000 compounds, 0.68% hits; S. cerevisiae expressing PfHsp40, growth rescue, ATP luminescence; in the data active means growth rescue above about 28%, passing the limit was not always enough; inconclusive means no clear call, values can overlap the other calls;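 further: yeast W303a lacking pdr1 and pdr3 grown in galactose medium; growth measured after three days at 30 °C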
Y pestis TopoI: blocks Yersinia pestis topoisomerase I activity. 360,000 compounds, 0.064% hits. Y. pestis Topo-I cleavage product accumulation, plate reader. activity, % at 10 µM; in the data active means activity above about 50%, passing the limit was not always enough; inconclusive means no clear call, values can overlap the other calls
PrP 5UTR inh: suppresses PrP 5' UTR mRNA reporter expression; 340,000 compounds, 0.35% hits; inhibition, % (test concentration not listed); cell-based PrP 5' UTR mRNA reporter, plate reader; AID 488862; in the data active means inhibition above about 52%; further: 0 = median of the neutral control wells
BioA inh-1: blocks M. tuberculosis BioA enzyme activity. purified M. tuberculosis BioA enzyme, plate reader. inhibition, % at 9.99 µM. 360,000 compounds, 0.096% hits. AID 602481; in the data active means inhibition above about 40%; inconclusive means no clear call, values can overlap the other calls
FadD28 FP inh: blocks FadD28 binding to the bisubstrate probe; fluorescence polarization; inhibition, % at 12.5 µM; 360,000 compounds, 0.22% hits; AID 588549; in the data active means inhibition above about 8.5%, passing the limit was not always enough; inconclusive means no clear call, values can overlap the other calls
PrP UTR cherry: prion 5' UTR mRNA inhibition, cherry-pick retest; shares compounds with PrP 5UTR inh; cell-based prion protein 5' UTR reporter, plate reader; inhibition, % at 2.5 µM; 1,100 compounds, 48% hits; AID 504592; in the data active means inhibition above about 54%; inconclusive means no clear call, values can overlap the other calls
BioA inh-2: Mtb BioA enzyme inhibition. AID 651679. 310 tested, under 10 active. purified BioA enzyme, plate reader, dose response. max activity, %. shares compounds with BioA inh-1;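 further: top concentration of the dilution series was 10 µM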
Target sequence (P9WQ81 whole entry, looked up): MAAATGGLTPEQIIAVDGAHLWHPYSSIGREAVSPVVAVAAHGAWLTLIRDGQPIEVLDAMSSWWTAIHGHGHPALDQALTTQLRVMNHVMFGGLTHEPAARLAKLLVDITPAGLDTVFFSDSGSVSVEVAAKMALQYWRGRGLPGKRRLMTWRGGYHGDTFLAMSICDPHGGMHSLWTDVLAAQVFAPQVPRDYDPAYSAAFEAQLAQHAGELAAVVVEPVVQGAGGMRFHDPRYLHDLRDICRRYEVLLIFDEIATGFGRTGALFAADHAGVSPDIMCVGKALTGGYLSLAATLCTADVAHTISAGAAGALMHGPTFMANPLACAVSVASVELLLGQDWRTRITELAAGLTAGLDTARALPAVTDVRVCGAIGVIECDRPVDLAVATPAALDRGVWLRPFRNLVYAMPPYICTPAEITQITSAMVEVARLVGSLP
HepG2 tox 2: HepG2 viability loss; max activity, %; 310 tested, under 10 active; shares compounds with BioA inh-1; HepG2 cytotoxicity, plate reader
NIH3T3 tox 5: cytotoxicity in NIH3T3 cells; 310 tested, under 10 active; AID 651900; plate reader; shares compounds with BioA inh-1; activity change, negative = cytotoxicity, % at 26 µM
Numbers without * were called inactive; i = inactive; ? = inconclusive; . = not tested or not shown; [ ] = remark or other dose. Unless noted, how the calls were made is not given here.

SMILES | PfHsp40 rescue | Y pestis TopoI | PrP 5UTR inh | BioA inh-1 | FadD28 FP inh | BioA inh-2 | HepG2 tox 2 | NIH3T3 tox 5 | others
O=C(c1ccncc1)N1CC[C@H]2[C@H](CO)Nc3ccc(Br)cc3[C@H]21 | . | . | . | 58.7* | . | 11.9 | i | -6.8[23.5 µM]
CCOc1ccccc1CN1CCC(n2nccc2NC(=O)C2CCCC2)CC1 | -0.5 | 2.4 | -14.3 | -0.8 | -2.0 | . | . | .
CCCn1c(=S)[nH]c2sc3c(c2c1=O)CCCC3 | -1.3 | -6.4 | -2.7 | -2.8 | 0.2 | . | . | .
O=C(C[C@@H]1C[C@@H]2c3cc(NC(=O)CC4CC4)ccc3O[C@@H]2[C@@H](CO)O1)NCCc1ccccc1 | . | . | . | -2.5 | . | . | . | .
CC(=O)N1[C@@H]2c3ccc(C4=CCCC4)c(=O)n3C[C@@H]2[C@@H](CO)[C@@H]1C(=O)N1CCCCC1 | . | . | . | -0.8 | . | . | . | .
Cc1oc2ccc(OC(=O)c3cccs3)cc2c1C(=O)OC(C)C | 2.7 | 37.8 | -16.5 | -0.2 | -1.4 | . | . | .
COc1ccccc1OC(=O)c1cc2ccccc2oc1=O | 7.4 | 11.7 | -17.4 | 0.3 | -0.7 | . | . | .
COc1ccc2c(=O)cc(-c3cccnc3)oc2c1OC | -0.2 | -7.3 | 53.8* | -4.3 | -0.4 | . | . | . | PrP UTR cherry=-5.3
O=[N+]([O-])c1ccc(N(CCO)CCO)c2c1no[n+]2[O-] | . | 1.2 | . | -50.2 | 1.3 | . | . | .
CC(=O)c1ccc(C(=O)N2CCCC(C(=O)c3ccc(Cl)cc3)C2)s1 (configuration not stated) | -0.6 | 12.7 | -14.5 | 49.5* | -4.5 | -6.4 | 7.3 | -2.1
C[C@H]1[C@@H](OS(=O)(=O)O)C[C@@H]2C[C@H]([C@@H](O)c3cc(=O)[nH]c(=O)[nH]3)NC3=NC[C@H]1N32 | . | 4.2 | 60.7* | -1.3 | -2.1 | . | . | . | PrP UTR cherry=66.0*
C[C@H](CO)N1C[C@H](C)[C@H](CN(C)Cc2cccnc2)Oc2ncc(C3=CCCCC3)cc2C1=O | . | . | . | 5.6 | . | . | . | .
C[C@@H]1CCCCO[C@H](CN(C)Cc2ccccc2)[C@H](C)CN([C@@H](C)CO)C(=O)c2cc(NS(=O)(=O)c3cn(C)cn3)ccc2O1 | . | . | . | -2.9 | . | . | . | .
CC(=O)c1c(C)[nH]c(C(=O)Nc2nc(-c3ccc(Cl)cc3)cs2)c1C | 0.1 | -11.7 | -18.9 | . | -2.8 | . | . | .
Cc1ccccc1-n1c(SCC(=O)N(C)C2CCS(=O)(=O)C2)nc2ccccc2c1=O (configuration not stated) | -0.4 | -11.5 | -13.2 | 59.7* | -2.9 | -3.1 | 17.9 | -0.2
COc1c(C)cc(C(=O)C2CCCN(C(=O)c3ccc4[nH]ccc4c3)C2)cc1C (configuration not stated) | 0.5 | 10.8 | 77.9* | 1.9 | -0.2 | . | . | . | PrP UTR cherry=-0.3
CSCCC(NC(=O)c1ccccc1Cl)C(=O)NCc1ccncc1 (configuration not stated) | -1.6 | 3.5 | -14.3 | -0.6 | -3.7 | . | . | .
CNC(=O)C[C@H]1CC[C@@H]2[C@H](COC[C@@H](O)CN2C(=O)Nc2cccc(OC)c2)O1 | . | . | . | 76.8* | . | 4.9 | i | -6.4
C[C@@H]1CCCCO[C@H](CN(C)Cc2ccncc2)[C@@H](C)CN([C@H](C)CO)C(=O)c2cc(NC(=O)NC3CCCCC3)ccc2O1 | . | . | . | 0.6 | . | . | . | .
Cc1cccc(C(=O)NCN2CCN(c3ccccc3C#N)CC2)c1 | -0.4 | 0.4 | 81.6* | -1.4 | -0.9 | . | . | . | PrP UTR cherry=-37.9
CC(=O)N(C)C[C@H]1Oc2ncc(C#C[C@H](C)O)cc2C(=O)N([C@@H](C)CO)C[C@H]1C | . | . | . | -0.5 | . | . | . | .
O=C(Nc1ccc(F)c(Cl)c1)C1CCCN(c2cnccn2)C1 (configuration not stated) | 0.0 | 6.1 | -13.8 | 41.0* | -2.5 | -3.8 | -8.2 | -8.8
COc1ccc([Si](C)(C)[C@H]2[C@H](CCO)O[C@@]3(C(=O)N(Cc4ccc(N5CCOC5=O)cc4)c4ccccc43)[C@@H]2C)cc1 | . | . | . | -1.6 | . | . | . | .
Cc1cccc(C(=O)NC2CCN(CC(=O)Nc3ccccc3Cl)CC2)c1 | 0.1 | 20.8 | -33.6 | 48.8* | -4.8 | -5.2 | -6.3 | -13.3
COC(=O)c1ccc(Cn2cc(/C=C\[N+](=O)[O-])c3ccccc32)o1 | -0.5 | 3.8 | 52.2* | 1.7 | 0.1 | . | . | . | PrP UTR cherry=-19.6
O=C(Nc1ccc2c(c1)[C@H]1C[C@@H](CC(=O)N3CCc4ccccc4C3)O[C@H](CO)[C@H]1O2)c1cccnc1 | . | . | . | 55.0* | . | -3.7 | i | -6.7
